Whole data set: some 81,000 sequences, median “one-hybrid fitness for binding NBS DNA” near -0.1, cut for the highest 2% near 0.36. The entries come from a sample that favours the highest values as a whole.
B1: Caulobacter ParB omega fusion; a variant is named by its letters at X, in order, B8GW30 (parent)
chain: MESVVVGEPGMSEGRRGLGRGLSALLGEVDAAPAQAPGEQLGGSREAPIEILQRNPDQPRRTFREEDLEDLSNSIREKGVLQPILVRPSPDTAGEYQIVAGERAWRAAQRAGLKTVPIMVRELDDLAVLEIGIIENVQRADLNVLEEALSYKVLMEKFERTQENIAQTIGKSXSHVANXMRLLXLPDEVQSYLVSGELTAXHARAIAAAADPVALAKQIIEGGLSVRETEALARKAPNLSAGKSKGGRPPRVKDTDTQALESDLSSVLGLDVSIDHRGSTGTLTITYATLEQLDDLCNRLTRGI

Variants of: B1
Test: one-hybrid fitness for binding NBS DNA (the Noc-binding site; scaled: cognate 1, non-cognate 0); higher = stronger binding
Settings: with NBS DNA site
Outline: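 Pre- and post-selection plasmids were Illumina-sequenced, three replicate libraries were pooled, and any variant with under 10 reads was removed. The libraries were Caulobacter ParB with four specificity codons randomised, selected in E. coli USO through a HIS3 reporter whose site is 19 bp from the promoter. Cells grew 48 hours at 37°C on M9 without histidine, with 0.1 mM IPTG and 5 mM 3-AT. Fitness is the log change in variant-to-wild-type read ratio, rescaled against cognate and non-cognate.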

one-hybrid fitness for binding NBS DNA, 0.289:
QRDY
QRWY

one-hybrid fitness for binding NBS DNA, 0.586:
QLRS

one-hybrid fitness for binding NBS DNA, 0.297:
QCNY

one-hybrid fitness for binding NBS DNA, 0.319:
QLRN

one-hybrid fitness for binding NBS DNA, 0.521:
QRQY

one-hybrid fitness for binding NBS DNA, 0.344:
QRVY

one-hybrid fitness for binding NBS DNA, 0.258:
QCHY

one-hybrid fitness for binding NBS DNA, 0.699:
QRKY

one-hybrid fitness for binding NBS DNA, 0.553:
QRHY

one-hybrid fitness for binding NBS DNA, 0.718:
QRRY

one-hybrid fitness for binding NBS DNA, 0.452:
QLRH

one-hybrid fitness for binding NBS DNA, 0.22:
QCSY

one-hybrid fitness for binding NBS DNA, 0.271:
QRIY

one-hybrid fitness for binding NBS DNA, 0.508:
QRCY

one-hybrid fitness for binding NBS DNA, ≤ 0.2:
DRLH
NPTI
WVVG
ARKE
GRRW
PTWL
PTTT
ARAA
RHGE
QELE
DGQC
KKKY
RSWM
QSCY
QCLY
QSLY
QRPY
QPCY
HFFC
LYPV
TISM
AKHW
ALKD
SPCC
WADF
RNVM
SLWP
MHGS
FLKC
NLKN
QPHY
QPGY
QPSY
KKIT
QYVI
PAGP
AGDQ
RWTS
MTVE
MHPL
NLEL
YEAS
QSQY
NRKY
GKDL
ARSS
LLLY
CRYR
CRVR
CRDR
CCKR
SYHR
CIIR
QLHC
DTYG
LLQA
YPAF
QLRP
QLYH

one-hybrid fitness for binding NBS DNA, 0.571:
QRGY

one-hybrid fitness for binding NBS DNA, 0.256:
QREY

one-hybrid fitness for binding NBS DNA, 0.447:
QRLY

one-hybrid fitness for binding NBS DNA, 0.556:
QRNY

one-hybrid fitness for binding NBS DNA, 0.477:
QRSY

one-hybrid fitness for binding NBS DNA, 0.417:
CRKR

one-hybrid fitness for binding NBS DNA, 0.373:
CRRR

one-hybrid fitness for binding NBS DNA, 0.265:
QCQY

one-hybrid fitness for binding NBS DNA, 0.3:
QCGY

one-hybrid fitness for binding NBS DNA, 0.433:
QRYY

one-hybrid fitness for binding NBS DNA, 0.252:
QLYS

From a collection of fitness landscapes (doi:10.1016/j.celrep.2020.107928)
